# Screening results as filed in PubChem BioAssay.
# HT1080-NT tox = kills 2HG-producing HT-1080-NT fibrosarcoma cells. HT-1080-NT fibrosarcoma viability, CellTiter-Glo ATP luminescence, 48 h. Potency, µM (series often up to 46.1 µM), for inactives: at the top dose activity, negative = less viability, most hits filed as cytotoxic. actives 1.6% (n = 360,000). AID 686970;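 further: NT is the 2HG producing partner of a matched IDH1 knockdown line; potency means the concentration at half of the fitted maximal effect; 0% = DMSO-treated cells and -100% = media-only wells without cells; nearly all actives have a fitted effect of over 55% in size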
#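 Viability by CellTiter-Glo luminescence after 48 h compound exposure at 37C of HT-1080-NT cells (750/well, RPMI, 5% FBS). % activity scaled between DMSO wells and medium-only wells, then curve-fitted and categorized by curve class.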
# DT40 TDP1 no CPT = qHTS for Inhibitors of human tyrosyl-DNA phosphodiesterase 1 (TDP1): qHTS in cells in absence of CPT | DT40 Tdp1-/- hTDP1 cells, no CPT, ATP luminescence, 48 h | actives 15% (n = 420,000) | Potency, µM (series often up to 46.2 µM), for inactives: at the highest dose activity change, negative = growth inhibition, most hits filed as inhibitors; further: potency means the concentration at half of the fitted maximal effect; nearly all actives have a fitted effect of over 55% in size
#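 Chicken DT40 Tdp1-/- cells complemented with human TDP1, screened without camptothecin (DMSO vehicle only), 400 cells/well. Compounds pin-transferred, cells incubated at 37 °C for at least 48 hr. Growth read as ATP-dependent luminescence (CellTiter-Glo, 30 min at RT).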
# ELG1 DNA repair = ELG1-dependent DNA repair inhibition; HEK293T ELG1-luciferase reporter, luminescence, 16 h; DNA damage induced by 5-fluorouridine; Potency, µM (series often up to 46.1 µM), inactives show at the highest dose activity change, negative = inhibition, usual class: inhibitors; actives 2.3% (n = 330,000); AID 504467; further: potency means the concentration at half of the fitted maximal effect; nearly all actives have a fitted effect of over 55% in size
#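 Luminescence from the luciferase reporter, measured 30 min after ONE-Glo reagent at room temperature, was the read-out. Beforehand, 2,000 cells per well were exposed for 16 hr at 37 °C to 5-fluorouridine together with compound or vehicle.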
# IL1B secr inh = inhibitors of inflammasome signaling (IL-1 beta secretion). THP-1 LPS/ATP IL-1B secretion, AlphaLISA, 16 h; stronger effect = lower value. activity change, % at 57.5 µM. actives 4.7% (n = 360,000). AID 743279; in the data active means activity change below about -50%; inconclusive means mostly about -30% to -49%
#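 Secreted IL-1B measured by AlphaLISA bead assay after 16 h compound exposure of THP-1 cells; compounds (final up to 57.5 uM) added 1 h before LPS (250 ng/mL) and ATP (1.25 mM) stimulation; lower signal means less secretion.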
# HT1080 IDH1KD tx = kills HT-1080 cells with IDH1 knockdown; HT-1080 IDH1 knockdown viability, ATP luminescence, 48 h; actives 2% (n = 360,000); AID 686971; Potency, µM (highest dose often 46.1 µM), for the others: at the highest dose activity, negative = toxicity, hits mostly cytotoxic;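 further: potency means the concentration at half of the fitted maximal effect; 0% = DMSO wells and -100% = cell-free medium wells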
#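 Luminescent ATP read-out (CellTiter-Glo, 10 min at room temperature) after 48 h compound exposure at 37 °C gave viability of IDH1-knockdown HT-1080 cells. Activity was normalised to DMSO and cell-free wells, then fitted as concentration-response curves.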
# TDP1 cell CPT = growth inhibition of DT40 Tdp1-/-;hTDP1 cells with camptothecin (screen for TDP1 inhibitors); chicken DT40 Tdp1-/-;hTDP1 cells + 20 nM CPT, ATP luminescence, 48 h; Potency, µM (highest dose often 46.2 µM), for the others: at the top dose activity change, negative = growth inhibition, hits mostly inhibitors; actives 12% (n = 420,000); AID 686979; further: potency means the concentration at half of the fitted maximal effect; nearly all actives have a fitted effect of over 55% in size
#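 Chicken DT40 Tdp1-/- cells complemented with human TDP1, 400 cells/well, exposed to compounds plus 20 nM camptothecin for at least 48 h at 37 C; viability read as ATP content by CellTiter-Glo luminescence.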
# An asterisk follows results filed as active; ? = inconclusive; nt = not tested or not shown. This is a sample that favours compounds with a hit; in the whole collection about 19% have one here. Unless noted, the call rests on the fitted dose curve; in most records, active means well fitted curve in the direction sought with a large enough effect; inconclusive means small, poorly fitted or top-dose-only effect, or another doubt; inactive means no such curve, though single readings can be large; an effect the other way counts as inactive or inconclusive. Unless noted, on the % scale 0 is the no-effect control and ±100 the full control effect.
SMILES,HT1080-NT tox,DT40 TDP1 no CPT,ELG1 DNA repair,IL1B secr inh,HT1080 IDH1KD tx,TDP1 cell CPT
Oc1ccc(-c2cn3ccccc3n2)cc1,-5%,?,?,-14,-8%,-16%
CSc1ccccc1C(=O)Nc1cccc([N+](=O)[O-])c1C,?,-3%,8%,13,4%,-10%
COc1ccccc1NC(=S)NNC(=O)c1ccccc1Br,1%,13µM*,?,77,5%,16µM*
O=C(Nc1ccccc1)c1ccc(Br)c(S(=O)(=O)N2CCCCC2)c1,nt,21µM*,nt,nt,nt,18µM*
CCC1CN(S(=O)(=O)c2cc(-c3onc(C)c3C)ccc2C)c2cc(Cl)ccc2O1 (stereo unspecified),nt,15µM*,nt,nt,nt,15µM*
COc1cccc2cc(C(=O)Nc3ccc(S(=O)(=O)NCC4CCCO4)cc3)c(=O)oc12 (stereo unspecified),4%,?,9%,-19,4%,-6%
Clc1cccc(Nc2ncnc3ccc(Br)cc23)c1,7.9µM*,?,?,-58*,?,26µM*
Cc1c(Cl)cccc1-c1ccc(C(=O)Nc2ccc(F)cc2)o1,nt,9.2µM*,nt,nt,nt,12µM*
COc1cc(Cl)cc(C2NC(=S)NC(c3ccccc3)=C2C(C)=O)c1OCC(=O)O (stereo unspecified),0%,-10%,10%,3,19%,4%
COc1ccc(Cl)cc1NC(=O)CCCC(=O)c1ccccc1,10%,?,-1%,?,-7%,21µM*
Cc1cc(NC(=O)/C(C#N)=C\c2ccc(-c3ccc(SC(F)F)cc3)o2)n(-c2ccccc2)n1,-13%,?,nt,17,?,?
O=C(NCCN1CCN(C(=O)c2cccc(Br)c2)CC1)C(=O)Nc1ccc(Br)cc1,-16%,26µM*,-11%,-19,-17%,13µM*
Cc1ccc(CNC(=O)c2cn(C)c3ccc(S(=O)(=O)N4CCC(C)CC4)cc3c2=O)cc1,nt,?,nt,nt,nt,-28%
Oc1ccccc1-c1nc(NCC2CCCO2)c2ccccc2n1 (stereo unspecified),?,?,23µM*,?,?,?
CC1CCN(c2nnc(-c3cccs3)c3ccccc23)CC1,-2%,?,9%,?,-9%,26µM*
COc1ccc(CC(=O)N2CCN(c3ccccc3)CC2)cc1,0%,-27%,-2%,8,4%,-2%
CSc1ncc(C(=O)Nc2cccc(C)c2C)c(-c2ccccc2)n1,nt,-28%,nt,nt,nt,-26%
COC(=O)c1ccc(NC(=O)CCc2c(C)nc3c(c(C)nn3C(C)(C)C)c2C)cc1,nt,18µM*,nt,nt,nt,?
Cc1cccc(N(CC(=O)Nc2ccccc2C(F)(F)F)S(=O)(=O)c2ccccc2)c1C,nt,15µM*,nt,nt,nt,16µM*
C=CCOC(=O)c1ccccc1C(=O)OCC1CO1 (stereo unspecified),-4%,?,nt,-14,-13%,?
CCOC(=O)C(=O)NCC(c1cccs1)S(=O)(=O)c1ccc(F)cc1 (stereo unspecified),6%,-6%,3%,-29,0%,-2%
CCOC(=O)c1cnc2ccc(OC)cc2c1Nc1cccc(C(C)=O)c1,nt,21µM*,nt,nt,nt,16µM*
COc1ccccc1N(C)S(=O)(=O)c1ccc(C(=O)Nc2cccc(S(=O)(=O)N3CCOCC3)c2)cc1,-14%,10µM*,nt,-9,?,?
